CCT modulator: modulators of cytosolic chaperonin (CCT/TRiC) activity | purified chaperonin ATPase assay, HTRF ADP detection, 30 min | activity change, % (no concentration beside the values), hits read low | 360,000 compounds, 0.3% hits | AID 651819; in the data active means activity change below about -30%; further: on the % scale 0 is the no-effect control and ±100 the full control effect
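TRiC at 40 or 20 nM final (batch-dependent) in 30 mM Tris pH 7.4, 100 mM KCl, 5 mM MgCl2, 1 mM DTT, with compound at single 76 uM and 10 uM ATP, 30 min at 37 deg C. ADP detected by HTRF Transcreener, 665/615 ratio.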
Nrf2 inh: Nrf2 pathway inhibition | A549 ARE-Fluc reporter, luciferase luminescence, 18-24 h | Potency, µM (highest dose often 46 µM), without a hit: at the top dose activity change, negative = inhibition, hits mostly inhibitors | 360,000 compounds, 2.1% hits | AID 504444; further: potency means the concentration at half of the fitted maximal effect; on the % scale 0 is the no-effect control and ±100 the full control effect; nearly all actives have a fitted effect of over 60% in size
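A549 ARE_Fluc cells, 5000/well, 5% FBS OPTI-MEM; compounds in dose-response, 18-24 h at 37 °C/5% CO2; CellTiter-Fluor viability read (Ex 405/Em 525), then BugLite luciferase luminescence = Nrf2 activity.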
AT treatment: potential ataxia-telangiectasia treatment. F2112 A-T fibroblasts, KAP-1 phosphorylation AlphaLISA; neocarzinostatin DNA damage 30 min before lysis. 320,000 compounds, 0.19% hits. Potency, µM (series often up to 57.5 µM), inactives show at the top dose activation, most hits filed as activators; further: potency means the concentration at half of the fitted maximal effect; % of control where 0% means no effect; nearly all actives have a fitted effect of over 45% in size
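ATM-like activity read as KAP-1 phosphorylation via AlphaLISA donor/acceptor antibody pairs after lysis and 6 hr at 25C. Cells were ATM-null patient fibroblasts (F2112, hTERT), dosed 60 min, then exposed to the DSB inducer NCS for 30 min.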
Nrf2 ARE act: Nrf2 pathway activation; AID 624171; AREc32 ARE-luciferase reporter (MCF7-derived line), luminescence, 24 h; 410,000 compounds, 0.31% hits; Potency, µM (top dose mostly 46.1 µM), for the others: at the top dose activation, most hits filed as activators; further: potency means the concentration at half of the fitted maximal effect; % of control where 0% means no effect; nearly all actives have a fitted effect of over 65% in size
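Cells of the AREc32 ARE-luciferase line are plated in OPTI-MEM containing 5% FBS and left overnight at 37 deg C. Compounds are pinned in, incubation continues 24 hr, and firefly luciferase signal is then measured.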
A549 tox: A549 cytotoxicity, counter-screen for Nrf2 inhibitors. A549 ARE-Fluc cells, CellTiter-Fluor viability, 18-24 h. Potency, µM (titrated, usually from 46 µM), for the others: top-dose activity change, negative = cytotoxicity, most hits filed as inhibitors. 390,000 compounds, 0.16% hits; further: potency means the concentration at half of the fitted maximal effect; on the % scale 0 is the no-effect control and ±100 the full control effect
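A549 ARE_Fluc cells in 5% FBS OPTI-MEM were exposed to compounds in concentration-response for 18-24 h at 37 deg C. Viability was read by CellTiter-Fluor fluorescence (Ex 405/Em 525) after 30 min, before the luciferase read.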
TCR act: activates T cell receptor signaling; primary human leukocytes, anti-CD3, IL-2 HTRF, 48 h; Potency, µM (doses to about 9.22 µM), without a hit: at the top dose activation of IL-2 secretion, most hits filed as activators; 330,000 tested, under 10 active; further: % of control where 0% means no effect
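48 hr co-incubation of compounds, a-CD3 beads and primary human leukocytes; IL-2 quantified homogeneously by HTRF with anti-IL-2 K and d2 conjugates.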
Starred values were filed as active, the others as inactive; u = inconclusive; x = not tested or not shown; ! = a repeat was not active; [ ] = another dose, or the depositor's remark. Sampled rows, rich in hits. Any-hit rate of the full collection: about 2.6%. Unless noted, the call rests on the fitted dose curve; in most records, active means well fitted curve in the direction sought with a large enough effect; inconclusive means small, poorly fitted or top-dose-only effect, or another doubt; inactive means no such curve, though single readings can be large; an effect the other way counts as inactive or inconclusive.

SMILES	CCT modulator	Nrf2 inh	AT treatment	Nrf2 ARE act	A549 tox	TCR act
Nc1c(S(=O)(=O)c2ccccc2)c2nc3ccccc3nc2n1Cc1ccco1	-2	26µM*	22µM*	0%	u	3%
CCN(CC)c1ccc(C(=O)NNC(=O)CCl)cc1	-2	-4%	-6%	u	-2%	-1%
O=C(c1[nH]nc2c1CCc1ccccc1-2)N1CCN(Cc2ccc3c(c2)OCO3)CC1	2	15µM*	5%	1%	-17%	-5%
COc1ccc(CCC(=O)Nc2ccc(C)c(S(=O)(=O)N(C)C)c2)cc1OC	1	13µM*	-3%	0%	-2%	-9%[46.1 µM]
COc1ccc(CCN2C(=O)CSC2c2ccc(OC)c(OC)c2)cc1OC (stereo not given)	0	u	-3%	2%	2%	3%
CCOC(=O)C1Nc2c(F)cc(C)cc2C2c3ccccc3CC12 (stereo not given)	-2	-14%	x	11µM*	13%	-1%
O=[N+]([O-])c1cc(NS(=O)(=O)c2ccc(Cl)nc2)ccc1Cl	-1	16µM*	-1%	1%	u	-4%
COc1ccc(S(=O)(=O)n2ccc(-c3ccc4c(c3)CCC(C)(C)O4)n2)cc1	2	13µM*	4%	0%	0%	7%
COc1ccc(NC(=O)c2cccn2-c2nnc(N3CCCCC3)s2)c(OC)c1	x	u	x	4%	-2%	x
Cc1c(Cl)cccc1N1CCn2c1nc1c2c(=O)n(CC(=O)O)c(=O)n1C	x	-3%	x	-1%	3%	x
Cc1ccc(C(=O)N2CCCC(C(=O)c3ccc(Oc4ccccc4)cc3)C2)cn1 (stereo not given)	1	16µM*	0%	0%	u	2%
COC(=O)N=Nc1c(O)n(Cc2ccccc2)c2ccccc12	1	-3%	25µM*	-1%	-3%	-1%
CCCCN(CC)CCCNC(=O)c1cn(C)c2ccc(S(=O)(=O)N(C)C3CCCCC3)cc2c1=O	-3	3%	3%	-1%	-2%	-2%
Cc1ccsc1CN(C(=O)c1ccc(OCC(C)C)cc1)C1CCS(=O)(=O)C1 (stereo not given)	x	-1%	x	3%	3%	x
CC(c1ccco1)N(C)c1ncnc2ccc(-c3ccc4c(c3)OCO4)cc12 (stereo not given)	x	-7%	x	x	1%	x
Cc1cc(Cl)ccc1NC(=O)CN1C(=O)COc2ccc(S(=O)(=O)Nc3ccccc3)cc21	x	16%	x	6%	-9%	x
COc1ccc(OC)c(NC(=O)Cc2c(C)n(C(=O)c3ccc(Cl)cc3)c3ccc(OC)cc23)c1	x	23µM*	x	-1%	-12%	x
Cc1cc(C)c(C)c(S(=O)(=O)N2CCN(c3ccccn3)CC2)c1C	0	u	-3%	0%	2%	0%
Cc1cccc2c1-c1sc(C(=O)NCCc3ccc(Cl)cc3)cc1CO2	x	23µM*	x	3%	-12%	x
O=C(O)c1ccc(-c2nc(-c3ccccc3)c(-c3cccs3)[nH]2)cc1	-1	-15%	-3%	-1%	-8%	2%
CCCCN(CC)C(=O)c1nn(C)c2c1CSc1ccccc1-2	x	16%	x	3%	-2%	x
Cc1cccc(C)c1Nc1c(-c2ccsc2)nc2ccccn12	x	18µM*	x	1%	-22%	x
Cc1ccc(CNc2ccc(-c3nc(-c4ccncc4)no3)cc2[N+](=O)[O-])cc1	x	-3%	x	3%	-13%	x
CNc1oc(-c2ccc(F)cc2)nc1S(=O)(=O)c1ccccc1	0	-29%	5%	0%	1%	-4%
COc1ccc(Br)cc1CNC(=O)CCc1cn(Cc2ccc(C)cc2)c2ccccc12	x	-8%	x	-1%	-1%	x
CCOC(=O)c1ccc(NS(=O)(=O)c2ccc(SC)cc2)cc1	1	23µM*	0%	0%	u	7%
Clc1ccc(CNc2ncnc3nc[nH]c23)cc1	x	0%	x	x	u	x
